Each structure is given as a SMILES string. “And” between values parts separate entries of the source, which are not always exact repeats. Identical values can stand only once. Inconclusive results are not listed. Unmarked numbers belong to inactive results.
% is scaled to controls: 0 for no effect and ±100 for the full control effect.

Retinoic acid receptor RXR-alpha (Homo sapiens), sequence (P19793 whole entry, looked up): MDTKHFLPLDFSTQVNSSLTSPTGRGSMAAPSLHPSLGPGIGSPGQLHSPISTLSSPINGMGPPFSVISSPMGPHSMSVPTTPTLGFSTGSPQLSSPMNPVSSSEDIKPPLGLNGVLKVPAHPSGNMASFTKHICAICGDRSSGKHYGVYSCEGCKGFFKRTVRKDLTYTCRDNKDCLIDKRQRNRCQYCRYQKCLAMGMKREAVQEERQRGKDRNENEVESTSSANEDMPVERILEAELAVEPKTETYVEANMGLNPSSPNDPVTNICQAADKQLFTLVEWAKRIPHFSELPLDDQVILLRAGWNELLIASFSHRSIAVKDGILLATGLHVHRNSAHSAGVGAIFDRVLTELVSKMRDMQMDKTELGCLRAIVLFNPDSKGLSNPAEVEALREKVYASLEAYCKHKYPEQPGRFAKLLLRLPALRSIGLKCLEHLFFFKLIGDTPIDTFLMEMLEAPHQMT
Thyroid hormone receptor beta (Homo sapiens), sequence (P10828 whole entry, looked up): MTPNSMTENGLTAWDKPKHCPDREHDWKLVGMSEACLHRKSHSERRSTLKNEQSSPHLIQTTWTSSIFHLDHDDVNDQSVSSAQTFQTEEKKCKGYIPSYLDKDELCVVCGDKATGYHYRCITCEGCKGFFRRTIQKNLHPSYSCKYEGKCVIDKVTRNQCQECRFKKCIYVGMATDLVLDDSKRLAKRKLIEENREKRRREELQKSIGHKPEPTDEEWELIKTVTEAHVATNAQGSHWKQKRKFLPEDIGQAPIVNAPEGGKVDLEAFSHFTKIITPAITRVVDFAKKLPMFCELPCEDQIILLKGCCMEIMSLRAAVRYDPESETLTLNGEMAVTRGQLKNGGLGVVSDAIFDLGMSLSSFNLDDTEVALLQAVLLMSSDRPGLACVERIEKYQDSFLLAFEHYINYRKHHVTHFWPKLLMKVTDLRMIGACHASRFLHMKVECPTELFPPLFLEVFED

The first test concerns the target Retinoic acid receptor RXR-alpha (Homo sapiens) (UniProt P19793). Put plainly: qHTS assay for small molecule antagonists of retinoid X receptor alpha signaling (AID 588546; active = well fitted inhibition curve with a large enough effect in the signal ratio, with a control signal flat, not every such curve was filed as active; the % refers to the signal ratio). The following applies: HEK293T RXRa-UAS-bla, beta-lactamase ratio, antagonist mode. The essentials: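 Beta-lactamase reporter inhibition, read as CCF4 fluorescence ratio (ex 405, em 460/530 nm) after 2 h at RT. HEK293T UAS-bla cells, 2500/well, were stimulated with 9-cis-RA at 500 or 100 nM final alongside test compound for 18 h at 37 C.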
For orientation: qHTS replaces the single test concentration by a dilution series.
As to `O=[N+]([O-])c1ccc(NCCO)c(OCCO)c1`, the max response is -6.4%.
Same read-out and setting: with `ClC/C=C/CCl` the figure was 0.33%.
For the compound `Cc1cscn1`, the max response is 3.21%.
On the same count and under the same terms, with `CCCCCCCN` the figure was -5.49%.
In the case of `CC(C)(O)CCC(C)(C)O`, the max response was 1.42%.
Still for that read-out and setting: with `Nc1cccc(S(=O)(=O)O)c1` the figure was 16.1%; with `O=Cc1c(Cl)cccc1Cl`, -1.18%.
Take `Oc1c(Cl)ccc(Cl)c1Cl`: the max response is 17.5%.
In the case of `COC(=O)CCCC(=O)OC`, the max response is -11%.
For `O=c1[nH][nH]c(=O)c2cc([N+](=O)[O-])ccc12`, the max response was 10.6%.
As for `C=Cc1ccccn1`, the max response was -1.58%.
On the same count and under the same terms, with `Nc1ccc([N+](=O)[O-])c(N)c1` the figure was -8.62%; with `Nc1cccc(N)c1`, -3.92%; with `CSc1ccc(C=O)cc1`, 1.67%.
The same measure, in the same setting: with `Cc1ccc([N+](=O)[O-])c(N)c1` the figure was -4.21%; with `COc1ccc(N)c(OC)c1`, -1.72%.
Same read-out and setting: the figure for `C=CCCCC` is -7.65%; for `C=CC(=O)NC(C)C` it is 0.568%; for `C/C(C=O)=C/c1ccccc1` it is -7.56%.
Consider `CCCCCCCCN`, for which the max response is 13.9%.
Same read-out and setting: the figure for `C=CCCC` is 8.21%; for `C=CCCCCCC` it is -6.3%.
`Cc1ccccc1C=O`: the max response was 9.95%.
Same read-out and setting: with `CCN(CC)c1cccc(O)c1` the figure was 9.83%.
Same read-out and setting: with `Cc1c(N)cccc1N` the figure was -6.28%.
Same read-out and setting: the figure for `CC(=C/C=C/C(C)=C/C=C/C=C(C)/C=C/C=C(C)/C=C/C(=O)O)/C=C/C(=O)O` is -3.15%; for `Fc1ccccc1` it is -5.23%.
Regarding `NC(=S)NNC(N)=S`, the max response is -19.9%.
On the same count and under the same terms, with `CCNc1cc(O)ccc1C` the figure was 1.41%; with `Cc1ccc(C#N)cc1`, 0.597%; with `c1ccc2n[nH]nc2c1`, -7.97%.
Same read-out and setting: the figure for `Nc1cccc2c(=O)[nH][nH]c(=O)c12` is 12.7%; for `Cc1c(N)cccc1[N+](=O)[O-]` it is -2.95%; for `O=C1OC(=O)c2c(Br)c(Br)c(Br)c(Br)c21` it is 6.1% and -5.43%.
The same measure, in the same setting: the figure for `CCCCC/C=C/C=C/C=O` is 1.5% and -3.35%; for `O=Cc1cccc(Br)c1` it is 4.36%.
In the case of `O=Cc1ccc(CO)o1`, the max response was 8.3%.
Same read-out and setting: with `C=CCn1c(=O)n(CC=C)c(=O)n(CC=C)c1=O` the figure was 6.59%; with `CCCCCCCCCCCCC1CO1` (stereo not given), 7.51%.
The same measure, in the same setting: with `Cc1ccc(C(=O)O)cc1` the figure was -5.24%.

Another test deals with Thyroid hormone receptor beta (Homo sapiens) (UniProt P10828). Description: qHTS assay for small molecule antagonists of thyroid hormone receptor beta signaling (AID 588547; active = well fitted inhibition curve with a large enough effect in the signal ratio, with a control signal flat, not every such curve was filed as active; the % refers to the signal ratio;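 also: cells stimulated with 0.4 nM T3 agonist during compound exposure; series mostly up to about 77 µM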). The note with it: TR-UAS-bla HEK293, beta-lactamase ratio, antagonist mode, 18 h. The gist of the method:
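TR-UAS-bla GripTite HEK293 cells in 2% charcoal/dextran FBS medium were preincubated 4 h at 37 C, given compound (0.59 nM to 92 uM) plus 0.4 nM T3 (final) for 18 h, then CCF4 for 2 h at RT; Hill fit gave IC50.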
On to `O=[N+]([O-])c1ccc(NCCO)c(OCCO)c1`, for which the activity change % (negative = inhibition) was -13.2%.
Same read-out and setting: with `ClC/C=C/CCl` the figure was 19.3%.
Still for that read-out and setting: with `Cc1cscn1` the figure was 9.8%; with `CCCCCCCN`, 3.05%; with `CC(C)(O)CCC(C)(C)O`, 4.09%.
In the case of `Nc1cccc(S(=O)(=O)O)c1`, the activity change % (negative = inhibition) was -28.7%.
As for `O=Cc1c(Cl)cccc1Cl`, the activity change % (negative = inhibition) is -16.1%.
Consider `Oc1c(Cl)ccc(Cl)c1Cl`, for which the activity change % (negative = inhibition) is 13.7%.
Regarding `COC(=O)CCCC(=O)OC`, the activity change % (negative = inhibition) is -27%.
For the compound `O=c1[nH][nH]c(=O)c2cc([N+](=O)[O-])ccc12`, the activity change % (negative = inhibition) is 15.8%.
Turning to `C=Cc1ccccn1`, the activity change % (negative = inhibition) is -28.4%.
On to `Nc1ccc([N+](=O)[O-])c(N)c1`, for which the activity change % (negative = inhibition) was -0.546%.
The same measure, in the same setting: with `Nc1cccc(N)c1` the figure was -1.36%; with `CSc1ccc(C=O)cc1`, 3.08%; with `Cc1ccc([N+](=O)[O-])c(N)c1`, -0.142%.
As for `COc1ccc(N)c(OC)c1`, the activity change % (negative = inhibition) was -1.14%.
Take `C=CCCCC`: the activity change % (negative = inhibition) is 9.97%.
Take `C=CC(=O)NC(C)C`: the activity change % (negative = inhibition) was -0.537%.
Still for that read-out and setting: with `C/C(C=O)=C/c1ccccc1` the figure was -5.38%.
Take `CCCCCCCCN`: the activity change % (negative = inhibition) is 5.95%.
The same measure, in the same setting: with `C=CCCC` the figure was 20.1%; with `C=CCCCCCC`, -3.79%.
On the same count and under the same terms, the figure for `Cc1ccccc1C=O` is 20.8%; for `CCN(CC)c1cccc(O)c1` it is 4.53%.
As for `Cc1c(N)cccc1N`, the activity change % (negative = inhibition) is -2.96%.
Still for that read-out and setting: the figure for `CC(=C/C=C/C(C)=C/C=C/C=C(C)/C=C/C=C(C)/C=C/C(=O)O)/C=C/C(=O)O` is -8.7%; for `Fc1ccccc1` it is -5.64%.
Same read-out and setting: the figure for `NC(=S)NNC(N)=S` is -0.459% and 12.6%.
Turning to `CCNc1cc(O)ccc1C`, the activity change % (negative = inhibition) was 14.6%.
Same read-out and setting: the figure for `Cc1ccc(C#N)cc1` is 4.16%.
As for `c1ccc2n[nH]nc2c1`, the activity change % (negative = inhibition) was -7.43%.
On the same count and under the same terms, the figure for `Nc1cccc2c(=O)[nH][nH]c(=O)c12` is -3.76%.
The same measure, in the same setting: the figure for `Cc1c(N)cccc1[N+](=O)[O-]` is -5.59%; for `O=C1OC(=O)c2c(Br)c(Br)c(Br)c(Br)c21` it is 7.07% and -6.85%; for `CCCCC/C=C/C=C/C=O` it is 6.77% and -0.205%.
For `O=Cc1cccc(Br)c1`, the activity change % (negative = inhibition) is -16.4%.
In the case of `O=Cc1ccc(CO)o1`, the activity change % (negative = inhibition) is 7.62%.
Still for that read-out and setting: the figure for `C=CCn1c(=O)n(CC=C)c(=O)n(CC=C)c1=O` is -0.231%.
For `CCCCCCCCCCCCC1CO1` (stereo not given), the activity change % (negative = inhibition) is -0.964%.
On the same count and under the same terms, the figure for `Cc1ccc(C(=O)O)cc1` is 18.4%.

The values are drawn from PubChem BioAssay (NCATS).
